# Measured values taken from the supplement of paper PMC10981050.
# Values joined by “and” are separate entries in the source; they are usually repeats but may differ in a detail not shown here. Equal values may be shown once. Where a name gives a salt, the structure may show the parent alone.
# Columns and labels:
# Experiment in all cases: cell viability relative to vehicle control; higher = less cytotoxic
# Conditions in all cases: 10 µM
# K562 = tested on: K562
# In short: (§1)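 Mutant clones made by CRISPR editing and their isogenic wild-type counterparts, from four leukaemia lines, were exposed to a single 10 µM dose of each library compound for 48 h. The supernatant was then removed and CellTiter-Glo luminescence was read. Viability was reported as percent of the on-plate vehicle control.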
# MARIMO = tested on: MARIMO
# In short: as §1
# MOLM14 = tested on: MOLM14
# In short: as §1
# OCI-AML2 = tested on: OCI-AML2
# In short: as §1
Structure (SMILES),cell viability (K562; SRSF2 genotype: SRSF2 P95H/wt),cell viability (K562; SRSF2 genotype: SRSF2 wt/wt),cell viability (MARIMO; SRSF2 genotype: SRSF2 P95H/wt),cell viability (MARIMO; SRSF2 genotype: SRSF2 wt/wt),cell viability (MOLM14; SRSF2 genotype: SRSF2 P95H/wt),cell viability (MOLM14; SRSF2 genotype: SRSF2 wt/wt),cell viability (OCI-AML2; SRSF2 genotype: P95H/wt),cell viability (OCI-AML2; SRSF2 genotype: wt/wt)
O=C(O)c1cc(O)c2c(c1)[C@@H]([C@H]1c3cc(C(=O)O)cc(O)c3C(=O)c3c(O[C@@H]4O[C@H](CO)[C@@H](O)[C@H](O)[C@H]4O)cccc31)c1cccc(O[C@@H]3O[C@H](CO)[C@@H](O)[C@H](O)[C@H]3O)c1C2=O [Sennoside B],75.3% and 75.2%,81.5%,79.3%,88.2%,76.2%,75.6%,77.4%,87.7%
"C=CC(=O)Nc1cccc(Nc2nc(Nc3ccc(N4CCN(C(C)=O)CC4)cc3OC)ncc2C(F)(F)F)c1 [Rociletinib (CO-1686, AVL-301)]",54.5% and 77.9%,68.3%,34.9%,29.4%,6.76%,11.9%,10.2%,19%
Cc1nc(NC(=O)N2CCC[C@H]2C(N)=O)sc1-c1csc(C(C)(C)C)n1,98.3% and 99.5%,89.9%,64.9%,63.3%,72%,86.6%,61.8%,61.9%
CS(=O)(=O)c1ccc(-c2cnc(N)c(C(=O)Nc3ccccc3)n2)cc1,108% and 109%,116%,113%,110%,109%,110%,98.9%,91.7%
CNC(=C[N+](=O)[O-])NCCSCc1ccc(CN(C)C)o1 [Ranitidine Hydrochloride],108% and 98.4%,102%,99.9%,106%,103%,103%,91%,105%
O=C(Nc1ccc(O)c(C(=O)O)c1)c1cccc(NC(=O)c2ccco2)c1,103% and 105%,99.4%,97.2%,100%,104%,102%,105%,105%
Brc1ccc2[nH]ccc2c1 [5-Bromoindole],107% and 100%,107%,95.7%,98%,99.5%,103%,102%,115%
CC(=O)NS(=O)(=O)c1ccc(N)cc1 [Sulfacetamide],98.7% and 98.1%,111%,90.8%,96.3%,103%,103%,98.4%,106%
Cc1nc(-c2cccnc2)sc1C(=O)Nc1ccccc1-c1cn2c(CN3CCOCC3)csc2n1,97.4% and 94.2%,88.3%,107%,116%,102%,103%,95.3%,102%
COC(=O)N1CCN(Cc2cccc(NC(=O)Nc3ccc(C)nc3)c2F)CC1,89.4% and 89.7%,96.5%,91.9%,94.2%,100%,99.9%,88.4%,87.2%
Cc1ncc([N+](=O)[O-])n1CC(O)CCl (centres undefined) [Ornidazole],96.6% and 100%,94.7%,102%,104%,91.9%,105%,103%,106%
COc1cc(C=CC(=O)CC(=O)C=Cc2ccc(O)cc2)ccc1O [Demethoxycurcumin],46.9% and 54.2%,64.6%,62.9%,64.4%,8.11%,13.7%,13.5%,23.6%
O=c1[nH]c(=O)n(C2CC(O)C(CO)O2)cc1I (centres undefined) [Idoxuridin],86.7% and 92.3%,77%,102%,98.3%,80.5%,88.1%,83.3%,84.3%
O=C1C(Cl)=C(N2CCOCC2)C(=O)N1c1ccc(Cl)c(Cl)c1,97.9% and 96%,97.4%,88.2%,109%,87%,94%,83.3%,96.4%
CC(C)=CCCC(C)(O)C1CCC2(C)C1C(O)CC1C3(C)CCC(OC4OC(CO)C(O)C(O)C4OC4OC(CO)C(O)C(O)C4O)C(C)(C)C3CCC12C [(20R)Ginsenoside Rg3],105% and 103%,99.1%,107%,122%,108%,109%,105%,128%
CC(C)(O)[C@H]1CC[C@@](C)(C2[C@@H](O)C[C@@]3(C)[C@@H]4C[C@H](O)C5C(C)(C)[C@@H](O)CCC56CC46CC[C@]23C)O1 (some centres undefined) [Cycloastragenol],105% and 109%,97.6%,112%,118%,108%,107%,111%,110%
COc1ccc(COc2ccc(CC#N)cc2)cc1,103%,97.9%,96.4%,108%,114%,110%,96.3%,82.9%
Cc1ccc2c(=O)c3cccc(CC(=O)O)c3oc2c1C [DMXAA (Vadimezan)],90% and 87.7%,90.5%,89.9%,102%,85.4%,87.8%,88.9%,93.1%
C[N+](C)(C)C[C@H](O)CC(=O)[O-] [L-carnitine (Levocarnitine)],103% and 99.6%,99.8%,99.1%,105%,95.1%,103%,90.9%,110%

Structure (SMILES),cell viability (K562; SRSF2 genotype: SRSF2 P95H/wt),cell viability (K562; SRSF2 genotype: SRSF2 wt/wt),cell viability (MARIMO; SRSF2 genotype: SRSF2 P95H/wt),cell viability (MARIMO; SRSF2 genotype: SRSF2 wt/wt),cell viability (MOLM14; SRSF2 genotype: SRSF2 P95H/wt),cell viability (MOLM14; SRSF2 genotype: SRSF2 wt/wt),cell viability (OCI-AML2; SRSF2 genotype: P95H/wt),cell viability (OCI-AML2; SRSF2 genotype: wt/wt)
OC[C@H]1O[C@@](CO)(O[C@H]2O[C@H](CO)[C@@H](O)[C@H](O)[C@H]2O)[C@@H](O[C@H]2O[C@H](CO)[C@@H](O)[C@H](O)[C@H]2O)[C@@H]1O [D-(+)-Melezitose],100%,97.6%,105%,115%,98.5%,107%,95.1%,95.5%
CC(=O)OCC(=O)[C@@]1(O)CC[C@H]2[C@@H]3CCC4=CC(=O)CC[C@]4(C)[C@@]3(F)[C@@H](O)C[C@@]21C [Fludrocortisone acetate],110% and 103%,104%,105%,109%,111%,102%,113%,119%
CCc1ccc(CCOc2ccc(CC3SC(=O)NC3=O)cc2)nc1 (centres undefined) [Pioglitazone (Actos)],98.5% and 116%,109%,104%,103%,102%,108%,111%,103%
Cc1ccc(=O)n(-c2ccccc2)c1 [Pirfenidone],104% and 107%,103%,103%,103%,97.1%,98.8%,109%,106%
O=c1[nH]nc2c3c(cccc13)N=C(CN1Cc3ccccc3C1)N2,69.4% and 77.8%,66.3%,93%,108%,74.5%,65.6%,69.7%,86.2%
NC(=O)c1ccc(-c2nc(-c3ccc4c(c3)OCCO4)c(-c3ccccn3)[nH]2)cc1,102% and 103%,92.9%,98.5%,103%,97.5%,97.6%,99.6%,96.8%
O=C(Nc1ccccc1)c1cc([N+](=O)[O-])ccc1Cl,91.7% and 96.2%,81.4%,86.8%,90.8%,89.3%,101%,90.1%,91.8%
Cc1ccc(OCC(O)C(C)NC(C)C)c2c1CCC2 (centres undefined),93.5% and 95.7%,92.1%,104%,100%,93.1%,100%,92.2%,99%
Cc1c(OCC(F)(F)F)ccnc1C[S+]([O-])c1nc2ccccc2[nH]1 (centres undefined) [Lansoprazole],98% and 96.2%,90%,98.6%,104%,103%,95.5%,91.7%,102%
Nc1c2c(nc3ccccc13)CCCC2 [tacrine hydrochlorid],101% and 110%,112%,100%,113%,103%,105%,122%,94.5%
Cc1cccc2c3c(ccc12)C1=C(C(=O)C3=O)[C@@H](C)CO1 [Dihydrotanshinone I],3.54% and 3.11%,2.64%,7.76%,7.12%,0.56%,0.4%,0.43%,2.86%
Cc1ccccc1CN1C(=O)C2=C(CCN(Cc3ccccc3)C2)N2CCN=C12,48.2% and 48%,44.5%,46.4%,43.9%,36.8%,44.5%,29.3%,32%
CS(=O)(=O)c1ccc(-c2nnc(/C=C/c3nnc(-c4ccc(C#N)cc4)o3)n2-c2ccccc2Cl)nc1,105% and 94.2%,101%,104%,108%,106%,103%,99%,110%
OC[C@@H](O)CN1CCN(c2ccccc2)CC1 [Levodropropizine],90.9% and 91%,83.9%,85.1%,96.5%,92.5%,91.6%,94.5%,96%
Cn1c(O)c(C2=c3ccccc3=NC2=O)c2ccccc21 [Meisoindigo],22.4% and 19.2%,43.4%,0.73%,0.66%,0.36%,0.48%,0.36%,0.46%
Cc1nnc(C(=O)NC(C)(C)c2nc(C(=O)NCc3ccc(F)cc3)c(O)c(=O)n2C)o1 [Raltegravir (MK-0518)],101% and 94.3%,94.6%,95.8%,103%,98.1%,93.5%,95.4%,98%
N#CC(=C(O)c1ccc(Cl)cc1Cl)c1nc2ccccc2c(=O)[nH]1 [HPI-4 (Ciliobrevin A)],91.5% and 92.8%,93.6%,98.9%,97%,92.1%,87.2%,106%,99.5%
OC[C@H]1O[C@H](OC[C@H]2O[C@H](O[C@]3(CO)O[C@H](CO)[C@@H](O)[C@@H]3O)[C@H](O)[C@@H](O)[C@@H]2O)[C@H](O)[C@@H](O)[C@H]1O [Raffinose],97.9% and 96.4%,95.4%,97.2%,103%,103%,98.1%,94.5%,98.6%
CC1(C)CCC2(C(=O)O)CCC3=C(CCC4C3(C)CCC3C4(C)CC(O)C(O)C3(C)C(=O)O)C2C1 (centres undefined) [Polygalic acid],86.1% and 86.3%,82%,89.8%,92%,87.7%,87.9%,83.1%,95.3%
